The full data set covers some 7,900 targets. This sample favours those with a hit. About 0.6% of all pairs of compound and target were hits. A number with no mark means an inactive call.

In this assay the target is YLPM1 (UniProt P49750). Description: log2 fold change, soluble protein after heating vs DMSO (PISA); higher = thermal stabilisation; K562 cells, 10 uM, 30 min; active = over 0.2 and 3.5 SD of the protein, either way, in both replicates (recomputed). The gist of the method: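 Aliquots of K562 cells (2×10^6 cells/mL) treated with 10 μM compound for 30 min were heated for 3 min over 48°C-58°C. After pooling and extraction in PBS with 0.5% NP-40 at 4°C, soluble protein from a 21,000xg, 90 min spin was quantified by TMTpro 16plex LC-MS/MS with channel sums equalised. Thermal stability is expressed against control samples, from duplicates, as a log2 fold change.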
Chain of YLPM1 (P49750 whole entry, looked up): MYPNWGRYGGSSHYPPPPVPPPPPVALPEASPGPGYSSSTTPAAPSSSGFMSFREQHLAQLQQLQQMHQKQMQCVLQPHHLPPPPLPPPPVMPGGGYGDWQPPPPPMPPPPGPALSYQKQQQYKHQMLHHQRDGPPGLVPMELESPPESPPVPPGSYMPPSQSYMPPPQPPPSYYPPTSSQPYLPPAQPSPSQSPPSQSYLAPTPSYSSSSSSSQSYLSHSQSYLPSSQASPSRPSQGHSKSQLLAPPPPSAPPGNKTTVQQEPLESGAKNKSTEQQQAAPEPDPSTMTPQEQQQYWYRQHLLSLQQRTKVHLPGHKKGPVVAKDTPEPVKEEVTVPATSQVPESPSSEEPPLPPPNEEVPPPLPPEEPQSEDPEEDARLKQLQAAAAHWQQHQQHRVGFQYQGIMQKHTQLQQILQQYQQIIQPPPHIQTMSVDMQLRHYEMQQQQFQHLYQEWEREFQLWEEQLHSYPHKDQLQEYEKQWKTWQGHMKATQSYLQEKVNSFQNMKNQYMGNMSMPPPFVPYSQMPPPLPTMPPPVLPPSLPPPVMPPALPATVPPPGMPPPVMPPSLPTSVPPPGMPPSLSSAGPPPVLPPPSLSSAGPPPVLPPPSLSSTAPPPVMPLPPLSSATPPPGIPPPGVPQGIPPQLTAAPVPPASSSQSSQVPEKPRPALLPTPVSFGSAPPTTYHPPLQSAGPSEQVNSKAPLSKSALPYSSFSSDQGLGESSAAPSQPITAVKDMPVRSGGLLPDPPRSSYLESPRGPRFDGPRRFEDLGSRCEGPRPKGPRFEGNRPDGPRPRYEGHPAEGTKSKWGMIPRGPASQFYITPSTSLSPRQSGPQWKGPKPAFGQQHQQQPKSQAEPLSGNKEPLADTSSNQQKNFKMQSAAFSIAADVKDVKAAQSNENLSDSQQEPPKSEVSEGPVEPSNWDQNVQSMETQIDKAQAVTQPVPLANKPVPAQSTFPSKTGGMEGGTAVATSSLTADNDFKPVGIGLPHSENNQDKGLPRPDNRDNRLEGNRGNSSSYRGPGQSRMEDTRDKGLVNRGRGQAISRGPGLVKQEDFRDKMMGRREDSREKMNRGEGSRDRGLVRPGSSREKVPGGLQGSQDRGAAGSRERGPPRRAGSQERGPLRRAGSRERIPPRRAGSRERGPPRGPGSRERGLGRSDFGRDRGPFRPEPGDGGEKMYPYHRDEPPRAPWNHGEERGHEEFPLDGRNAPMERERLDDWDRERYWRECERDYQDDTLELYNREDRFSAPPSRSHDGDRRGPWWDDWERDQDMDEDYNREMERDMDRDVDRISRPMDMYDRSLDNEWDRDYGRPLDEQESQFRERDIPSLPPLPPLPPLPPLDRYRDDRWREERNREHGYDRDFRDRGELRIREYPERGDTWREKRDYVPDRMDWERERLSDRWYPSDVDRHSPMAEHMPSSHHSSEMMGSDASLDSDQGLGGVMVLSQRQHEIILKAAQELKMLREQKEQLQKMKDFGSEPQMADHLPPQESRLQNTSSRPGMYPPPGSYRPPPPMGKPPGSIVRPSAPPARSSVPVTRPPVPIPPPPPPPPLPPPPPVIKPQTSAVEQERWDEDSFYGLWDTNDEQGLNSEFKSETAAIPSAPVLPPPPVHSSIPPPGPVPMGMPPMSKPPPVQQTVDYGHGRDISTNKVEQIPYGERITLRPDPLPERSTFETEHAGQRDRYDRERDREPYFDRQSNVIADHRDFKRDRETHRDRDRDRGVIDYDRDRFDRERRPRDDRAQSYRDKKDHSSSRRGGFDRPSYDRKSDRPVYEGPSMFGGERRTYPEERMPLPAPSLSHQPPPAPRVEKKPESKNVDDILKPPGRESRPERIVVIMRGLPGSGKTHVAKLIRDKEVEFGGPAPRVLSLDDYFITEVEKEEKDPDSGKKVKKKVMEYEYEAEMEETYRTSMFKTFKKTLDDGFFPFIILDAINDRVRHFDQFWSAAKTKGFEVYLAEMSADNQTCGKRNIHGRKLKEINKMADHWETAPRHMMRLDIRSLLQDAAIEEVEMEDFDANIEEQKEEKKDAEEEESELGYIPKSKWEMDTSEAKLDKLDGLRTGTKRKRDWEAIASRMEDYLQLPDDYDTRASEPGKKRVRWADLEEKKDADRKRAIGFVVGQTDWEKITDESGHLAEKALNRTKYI
With `NCC(=O)Nc1ccc(-n2nc(C(F)(F)F)cc2-c2ccc3c(ccc4ccccc43)c2)cc1`, the log2 fold change is -0.069.
Turning to `COc1ccc(Cn2ccc3ccc(C(=O)NO)cc32)cc1`, the log2 fold change was 0.018.
Turning to `COc1cc(C(=O)O)ccc1NC(=O)[C@@H]1N[C@@H](CC(C)(C)C)[C@](C#N)(c2ccc(Cl)cc2F)[C@H]1c1cccc(Cl)c1F` [idasanutlin], the log2 fold change is -0.026.
On to `C/C(=N\NC(=O)c1cccc(S(=O)(=O)N2CCOCC2)c1)c1cc(Cl)ccc1O`, for which the log2 fold change was 0.03.
On to `Cc1ccc2c(=O)c3ccccc3n(CCCN)c2c1C`, for which the log2 fold change is 0.023.
As for `CCCCN(Cc1ccc(C(=O)NO)cc1)C(=O)Nc1ccccc1` [Nexturastat A], the log2 fold change was 0.046.
For `COC(=O)[C@H](CCSC)NC(=O)c1ccc(NC[C@@H](N)CS)cc1-c1ccccc1`, the log2 fold change is -0.014.
Take `O=C(CCCCCCNC(=O)c1cnc(N(c2ccccc2)c2ccccc2Cl)nc1)NO` [citarinostat]: the log2 fold change is 0.099.
To `Cc1ccc(-n2nc(C(C)(C)C)cc2NC(=O)Nc2ccc(OCCN3CCOCC3)c3ccccc23)cc1` [doramapimod] belongs 0; to `CC(C)(O)CC(=O)NCCn1ccc2ncnc(Nc3ccc(Oc4cccc(C(F)(F)F)c4)c(Cl)c3)c21`, -0.002.
For the compound `CC(C)(C)Cn1c(N)nc2ccc(-c3[nH]c(C(C)(C)C)nc3-c3ccc(F)cc3)nc21` [ralimetinib], the log2 fold change was 0.043.
For the compound `CC(C)c1cnn2c(NCc3ccccc3)cc(NCCCCCCN)nc12`, the log2 fold change was -0.086.
For `NC(=O)c1cnc(N[C@@H]2CCCC[C@@H]2N)nc1Nc1cccc(-n2nccn2)c1` the value was -0.034; for `CC(C)N(C[C@H]1O[C@@H](n2cnc3c(N)ncnc32)[C@H](O)[C@@H]1O)[C@H]1C[C@@H](CCc2nc3cc(C(C)(C)C)ccc3[nH]2)C1` [pinometostat], 0.003.
On to `C[C@@H](Oc1cc(-c2cnn(C3CCNCC3)c2)cnc1N)c1c(Cl)ccc(F)c1Cl` [crizotinib], for which the log2 fold change is -0.08.
Turning to `O=C1NC(=NCc2cccs2)S/C1=C\c1ccc2ncccc2c1`, the log2 fold change is 0.057.
With `Cc1cn(-c2cc(NC(=O)c3ccc(C)c(Nc4nccc(-c5cccnc5)n4)c3)cc(C(F)(F)F)c2)cn1` [nilotinib], the log2 fold change is -0.044.
`Cc1cccc(-c2[nH]c(C(C)(C)C)nc2-c2ccc3nccnc3c2)n1`: the log2 fold change is 0.043.
Regarding `CN1CCc2c(c3ccccc3n2Cc2ccc(C(=O)NO)cc2)C1` [Tubastatin A], the log2 fold change was 0.039.
Regarding `CC[C@@H]1C(=O)N(C)c2cnc(Nc3ccc(C(=O)NC4CCN(C)CC4)cc3OC)nc2N1C1CCCC1`, the log2 fold change is -0.016.
As to `CNC(=O)c1ccc(Nc2ncc(C(F)(F)F)c(NCc3nccnc3N(C)S(C)(=O)=O)n2)cc1` [defactinib], the log2 fold change was -0.019.
Turning to `CN1CCC(CNc2ccc3ncc(-c4cccc(OC(F)(F)F)c4)n3n2)CC1`, the log2 fold change is -0.113.
As for `NC1(Cc2ccc(Cl)cc2)CCN(c2ncnc3[nH]ccc23)CC1`, the log2 fold change was 0.102.
For the compound `Cn1cncc1[C@@](N)(c1ccc(Cl)cc1)c1ccc2c(c1)c(-c1cccc(Cl)c1)cc(=O)n2C` [tipifarnib], the log2 fold change was -0.048.
As for `Cc1cc(Nc2cc(N3CCN(C)CC3)nc(Sc3ccc(NC(=O)C4CC4)cc3)n2)n[nH]1` [tozasertib], the log2 fold change was -0.051.
Regarding `O=C(Nc1cccc(Nc2ncc(Br)c(NCCc3cnc[nH]3)n2)c1)N1CCCC1`, the log2 fold change is -0.083.
Consider `c1cc(OCCN2CCCCC2)cc(-c2n[nH]c3ccc(-c4nnc[nH]4)cc23)c1`, for which the log2 fold change is 0.
As for `O=C1c2ccccc2-c2n[nH]c3cccc1c23`, the log2 fold change is 0.02.
As for `CC(=O)c1cnc2ccc(-c3cc(Cl)c(O)c(Cl)c3)nc2c1N[C@H]1CC[C@H](CN(C)C)CC1`, the log2 fold change was -0.093.
To `O=C(Nc1nc2ccccc2n1CCN1CCOCC1)c1cccc([N+](=O)[O-])c1` [IRAK-1-4 Inhibitor I] belongs -0.06.

The record behind these values is the supplement of paper PMC10849652.
